# Assays:
# Assay in all cases: DAPPL (digital affinity profiling via proximity ligation, sequencing); 10 mM Tris-HCl pH 7.5, 50 mM NaCl, 1 mM DTT, 4% glycerol, room temperature, 30 min; GST-TFs on glutathione beads, 16-mer random dsDNA library, 0.1% formaldehyde crosslink after washing; high values mean tight binding
# FLI1 = target: T1, FLI1 (Homo sapiens, UniProt Q01543 1-452); settings: protein: recombinant; tags: N-terminal GST; dsDNA, one strand shown
# T1 sequence: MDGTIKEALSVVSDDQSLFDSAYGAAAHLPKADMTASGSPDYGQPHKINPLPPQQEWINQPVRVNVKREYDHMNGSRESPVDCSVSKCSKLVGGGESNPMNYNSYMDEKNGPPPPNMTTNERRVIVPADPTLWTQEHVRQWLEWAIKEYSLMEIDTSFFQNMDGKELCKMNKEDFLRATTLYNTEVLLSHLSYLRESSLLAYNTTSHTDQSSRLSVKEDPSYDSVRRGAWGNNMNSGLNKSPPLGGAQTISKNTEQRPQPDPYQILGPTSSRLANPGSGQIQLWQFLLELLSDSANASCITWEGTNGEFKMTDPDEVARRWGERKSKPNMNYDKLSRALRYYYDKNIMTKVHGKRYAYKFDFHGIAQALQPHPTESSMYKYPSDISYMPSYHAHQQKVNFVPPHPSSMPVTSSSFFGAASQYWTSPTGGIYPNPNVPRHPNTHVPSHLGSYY
# Summary of the method: (§1)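 Binding signal is given per hexamer as its read frequency for a factor divided by its frequency in the tag-only sample. GST-fused human transcription factors were expressed in yeast, captured on glutathione beads, barcoded with DNA and pooled with that sample, then incubated with 200 nmole of a 16-mer random double-stranded DNA library in Tris/NaCl/DTT/glycerol buffer for 30 min at room temperature. The pools were then washed, crosslinked, proximity-ligated, amplified by PCR and sequenced on an Illumina NextSeq500.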
# ELK1 = target: T2, ELK1 (Homo sapiens, UniProt P19419 1-428); settings: protein: recombinant; tags: N-terminal GST; dsDNA, one strand shown
# T2 sequence: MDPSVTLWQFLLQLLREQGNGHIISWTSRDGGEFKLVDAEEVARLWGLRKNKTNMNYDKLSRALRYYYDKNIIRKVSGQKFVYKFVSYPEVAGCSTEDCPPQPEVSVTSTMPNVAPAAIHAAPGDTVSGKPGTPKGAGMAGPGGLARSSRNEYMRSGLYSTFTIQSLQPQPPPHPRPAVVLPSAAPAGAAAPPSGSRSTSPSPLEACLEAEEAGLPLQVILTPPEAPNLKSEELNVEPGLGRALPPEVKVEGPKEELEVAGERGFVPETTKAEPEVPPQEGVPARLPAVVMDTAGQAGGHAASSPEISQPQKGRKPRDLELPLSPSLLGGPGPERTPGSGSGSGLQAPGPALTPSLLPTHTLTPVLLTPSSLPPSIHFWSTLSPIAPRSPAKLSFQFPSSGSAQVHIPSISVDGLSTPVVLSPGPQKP
# Summary of the method: as §1
# GABPA = target: T3, GABPA (Homo sapiens, UniProt Q06546 1-454); settings: protein: recombinant; tags: N-terminal GST; dsDNA, one strand shown
# T3 sequence: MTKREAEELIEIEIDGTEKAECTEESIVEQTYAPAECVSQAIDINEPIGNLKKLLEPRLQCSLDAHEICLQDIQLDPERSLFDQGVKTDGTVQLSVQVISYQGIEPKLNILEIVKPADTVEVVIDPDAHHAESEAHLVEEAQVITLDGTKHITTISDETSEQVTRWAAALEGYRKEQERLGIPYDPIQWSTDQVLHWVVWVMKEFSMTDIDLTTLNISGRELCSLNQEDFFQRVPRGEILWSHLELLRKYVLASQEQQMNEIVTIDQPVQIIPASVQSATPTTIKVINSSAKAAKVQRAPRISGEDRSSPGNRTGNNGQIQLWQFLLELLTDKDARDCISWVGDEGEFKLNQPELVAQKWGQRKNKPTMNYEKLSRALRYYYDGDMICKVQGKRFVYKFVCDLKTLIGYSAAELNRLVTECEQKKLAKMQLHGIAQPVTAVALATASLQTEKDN
# Summary of the method: as §1
# ERG = target: T4, ERG (Homo sapiens, UniProt P11308 1-479); settings: protein: recombinant; tags: N-terminal GST; dsDNA, one strand shown
# T4 sequence: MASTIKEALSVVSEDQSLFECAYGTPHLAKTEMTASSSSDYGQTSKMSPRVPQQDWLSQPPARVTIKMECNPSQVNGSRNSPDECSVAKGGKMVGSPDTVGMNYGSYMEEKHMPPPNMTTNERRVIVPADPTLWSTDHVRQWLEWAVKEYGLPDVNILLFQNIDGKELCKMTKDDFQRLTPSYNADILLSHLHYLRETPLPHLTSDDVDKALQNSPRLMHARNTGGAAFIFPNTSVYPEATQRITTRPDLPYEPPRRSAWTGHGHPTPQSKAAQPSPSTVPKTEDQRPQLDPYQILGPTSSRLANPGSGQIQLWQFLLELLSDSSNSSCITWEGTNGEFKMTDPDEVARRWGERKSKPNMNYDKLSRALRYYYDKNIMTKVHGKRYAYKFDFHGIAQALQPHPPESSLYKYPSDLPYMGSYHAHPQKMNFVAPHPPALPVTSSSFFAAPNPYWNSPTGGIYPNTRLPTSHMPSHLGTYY
# Summary of the method: as §1
# ELF1 = ELF1 (Homo sapiens, UniProt P32519 1-619); settings: protein: recombinant; tags: N-terminal GST; dsDNA, one strand shown
# ELF1, sequence (P32519 whole entry): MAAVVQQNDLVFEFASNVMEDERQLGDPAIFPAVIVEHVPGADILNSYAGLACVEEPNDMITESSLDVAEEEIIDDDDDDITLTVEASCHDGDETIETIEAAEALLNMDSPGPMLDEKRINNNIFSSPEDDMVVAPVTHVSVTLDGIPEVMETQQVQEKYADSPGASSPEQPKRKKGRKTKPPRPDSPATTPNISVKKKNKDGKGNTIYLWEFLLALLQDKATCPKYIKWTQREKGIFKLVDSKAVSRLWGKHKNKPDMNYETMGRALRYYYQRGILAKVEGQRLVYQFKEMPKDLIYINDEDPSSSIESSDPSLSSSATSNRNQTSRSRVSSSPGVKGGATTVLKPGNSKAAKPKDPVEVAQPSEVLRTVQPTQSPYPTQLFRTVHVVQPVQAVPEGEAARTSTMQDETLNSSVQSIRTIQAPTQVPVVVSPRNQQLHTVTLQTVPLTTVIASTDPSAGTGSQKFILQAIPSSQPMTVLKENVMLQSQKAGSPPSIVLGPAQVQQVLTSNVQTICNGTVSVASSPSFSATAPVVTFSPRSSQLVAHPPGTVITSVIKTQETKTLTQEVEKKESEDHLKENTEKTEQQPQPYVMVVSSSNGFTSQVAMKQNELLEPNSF
# Summary of the method: as §1
# EHF = target: T5, EHF (Homo sapiens, UniProt Q9NZC4 1-300); settings: protein: recombinant; tags: N-terminal GST; dsDNA, one strand shown
# T5 sequence: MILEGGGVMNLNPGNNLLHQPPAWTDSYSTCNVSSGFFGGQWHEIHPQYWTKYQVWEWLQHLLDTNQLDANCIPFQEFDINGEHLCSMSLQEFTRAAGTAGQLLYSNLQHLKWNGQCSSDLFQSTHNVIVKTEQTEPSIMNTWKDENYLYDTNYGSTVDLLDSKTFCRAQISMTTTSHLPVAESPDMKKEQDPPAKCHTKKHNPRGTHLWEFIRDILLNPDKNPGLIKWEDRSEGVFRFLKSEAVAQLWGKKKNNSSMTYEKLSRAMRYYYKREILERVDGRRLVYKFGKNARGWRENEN
# Summary of the method: as §1
# SPI1 = SPI1 (Homo sapiens, UniProt P17947 1-270); settings: protein: recombinant; tags: N-terminal GST; dsDNA, one strand shown
# Summary of the method: as §1
# SPIB = SPIB (Homo sapiens, UniProt Q01892 1-262); settings: protein: recombinant; tags: N-terminal GST; dsDNA, one strand shown
# SPIB, sequence (Q01892 whole entry): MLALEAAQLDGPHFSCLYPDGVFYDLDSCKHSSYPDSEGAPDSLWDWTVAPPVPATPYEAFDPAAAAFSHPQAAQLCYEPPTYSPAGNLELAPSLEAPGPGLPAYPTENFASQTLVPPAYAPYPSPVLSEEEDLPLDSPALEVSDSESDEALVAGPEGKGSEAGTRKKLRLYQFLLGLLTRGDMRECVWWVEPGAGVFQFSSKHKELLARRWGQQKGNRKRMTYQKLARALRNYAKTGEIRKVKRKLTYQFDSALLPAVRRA
# Summary of the method: as §1
# ELK3 = target: T6, ELK3 (Homo sapiens, UniProt P41970 1-407); settings: protein: recombinant; tags: N-terminal GST; dsDNA, one strand shown
# T6 sequence: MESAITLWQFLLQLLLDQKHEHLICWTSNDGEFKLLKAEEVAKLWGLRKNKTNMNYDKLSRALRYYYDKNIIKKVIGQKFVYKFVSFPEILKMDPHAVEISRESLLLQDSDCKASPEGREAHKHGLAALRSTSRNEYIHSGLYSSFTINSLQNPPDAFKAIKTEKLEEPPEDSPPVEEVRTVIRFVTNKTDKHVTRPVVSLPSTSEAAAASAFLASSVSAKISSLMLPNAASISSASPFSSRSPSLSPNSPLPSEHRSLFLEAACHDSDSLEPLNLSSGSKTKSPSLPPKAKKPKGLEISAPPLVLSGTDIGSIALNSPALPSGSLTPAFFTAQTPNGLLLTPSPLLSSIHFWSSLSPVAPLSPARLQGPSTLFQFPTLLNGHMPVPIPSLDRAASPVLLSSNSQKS
# Summary of the method: as §1
# FEV = target: T7, FEV (Homo sapiens, UniProt Q99581 1-238); settings: protein: recombinant; tags: N-terminal GST; dsDNA, one strand shown
# T7 sequence: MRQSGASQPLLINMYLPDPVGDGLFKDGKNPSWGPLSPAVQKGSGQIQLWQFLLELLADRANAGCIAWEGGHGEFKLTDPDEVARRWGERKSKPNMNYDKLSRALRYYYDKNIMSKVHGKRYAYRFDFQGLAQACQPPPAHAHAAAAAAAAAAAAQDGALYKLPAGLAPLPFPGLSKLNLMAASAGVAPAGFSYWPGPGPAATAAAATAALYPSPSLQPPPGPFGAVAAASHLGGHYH
# Summary of the method: as §1
# ETV5 = ETV5 (Homo sapiens, UniProt P41161 1-510); settings: protein: recombinant; tags: N-terminal GST; dsDNA, one strand shown
# ETV5, sequence (P41161 whole entry): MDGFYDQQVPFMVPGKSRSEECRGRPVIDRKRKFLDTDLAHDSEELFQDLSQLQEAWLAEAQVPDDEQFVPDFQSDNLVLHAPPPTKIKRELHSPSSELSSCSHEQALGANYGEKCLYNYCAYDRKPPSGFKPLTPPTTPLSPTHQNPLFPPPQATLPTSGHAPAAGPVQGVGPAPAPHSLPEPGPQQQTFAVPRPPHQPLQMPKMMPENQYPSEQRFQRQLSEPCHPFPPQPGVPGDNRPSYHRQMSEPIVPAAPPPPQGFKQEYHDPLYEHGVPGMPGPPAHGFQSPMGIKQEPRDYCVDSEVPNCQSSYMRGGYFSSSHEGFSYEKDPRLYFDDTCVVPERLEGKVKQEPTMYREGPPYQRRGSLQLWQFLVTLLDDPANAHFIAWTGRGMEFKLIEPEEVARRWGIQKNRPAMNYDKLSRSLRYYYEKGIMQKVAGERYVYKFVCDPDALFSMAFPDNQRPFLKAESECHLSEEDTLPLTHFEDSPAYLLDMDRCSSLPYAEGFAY
# Summary of the method: as §1
# HSF1 = HSF1 (Homo sapiens, UniProt Q00613 1-529); settings: protein: recombinant; tags: N-terminal GST; chain copies: 3; dsDNA, one strand shown
# HSF1, sequence (Q00613 whole entry): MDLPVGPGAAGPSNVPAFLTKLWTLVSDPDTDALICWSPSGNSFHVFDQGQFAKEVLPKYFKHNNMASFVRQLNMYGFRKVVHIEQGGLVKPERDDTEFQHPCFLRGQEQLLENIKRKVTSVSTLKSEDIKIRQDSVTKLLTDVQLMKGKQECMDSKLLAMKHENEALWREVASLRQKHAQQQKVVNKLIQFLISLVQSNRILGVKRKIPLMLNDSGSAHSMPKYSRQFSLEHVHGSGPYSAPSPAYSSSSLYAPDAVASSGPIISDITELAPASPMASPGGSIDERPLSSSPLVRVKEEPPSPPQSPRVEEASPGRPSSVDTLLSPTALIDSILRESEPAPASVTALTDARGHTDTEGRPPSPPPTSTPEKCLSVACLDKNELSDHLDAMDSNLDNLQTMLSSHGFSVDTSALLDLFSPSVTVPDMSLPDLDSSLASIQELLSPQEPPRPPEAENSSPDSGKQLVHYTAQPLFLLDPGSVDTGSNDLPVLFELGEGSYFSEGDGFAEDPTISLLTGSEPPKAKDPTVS
# Summary of the method: as §1
# SPIC = target: T8, SPIC (Homo sapiens, UniProt Q8N5J4 1-248); settings: protein: recombinant; tags: N-terminal GST; dsDNA, one strand shown
# T8 sequence: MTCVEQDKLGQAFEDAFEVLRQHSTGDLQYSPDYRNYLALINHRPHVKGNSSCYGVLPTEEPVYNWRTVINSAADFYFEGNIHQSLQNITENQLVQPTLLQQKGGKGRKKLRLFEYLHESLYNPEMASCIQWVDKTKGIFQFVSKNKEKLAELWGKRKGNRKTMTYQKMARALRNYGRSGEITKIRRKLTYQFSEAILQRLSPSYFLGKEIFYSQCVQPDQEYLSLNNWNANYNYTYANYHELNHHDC
# Summary of the method: as §1
# ELF4 = ELF4 (Homo sapiens, UniProt Q99607 1-663); settings: protein: recombinant; tags: N-terminal GST; dsDNA, one strand shown
# ELF4, sequence (Q99607 whole entry): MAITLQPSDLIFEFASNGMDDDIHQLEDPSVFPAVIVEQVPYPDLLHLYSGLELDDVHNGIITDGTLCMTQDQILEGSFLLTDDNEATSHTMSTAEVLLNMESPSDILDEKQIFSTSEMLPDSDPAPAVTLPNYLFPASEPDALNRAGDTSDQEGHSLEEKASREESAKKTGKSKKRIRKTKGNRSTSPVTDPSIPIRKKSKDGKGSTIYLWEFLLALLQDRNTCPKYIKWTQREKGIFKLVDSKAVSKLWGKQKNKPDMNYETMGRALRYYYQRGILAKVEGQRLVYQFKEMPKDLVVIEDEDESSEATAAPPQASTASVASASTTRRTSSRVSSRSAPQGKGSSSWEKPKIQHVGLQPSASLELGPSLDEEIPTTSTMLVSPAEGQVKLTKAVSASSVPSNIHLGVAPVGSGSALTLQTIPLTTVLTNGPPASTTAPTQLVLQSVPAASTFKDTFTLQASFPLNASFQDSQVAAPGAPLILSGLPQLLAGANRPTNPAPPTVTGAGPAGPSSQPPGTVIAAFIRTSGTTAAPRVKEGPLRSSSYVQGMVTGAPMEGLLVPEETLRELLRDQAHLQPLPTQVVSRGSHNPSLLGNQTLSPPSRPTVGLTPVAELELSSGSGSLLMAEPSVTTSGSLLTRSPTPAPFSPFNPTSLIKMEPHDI
# Summary of the method: as §1
# ELK4 = target: T9, ELK4 (Homo sapiens, UniProt P28324-2 1-405); settings: protein: recombinant; tags: N-terminal GST; dsDNA, one strand shown
# T9 sequence: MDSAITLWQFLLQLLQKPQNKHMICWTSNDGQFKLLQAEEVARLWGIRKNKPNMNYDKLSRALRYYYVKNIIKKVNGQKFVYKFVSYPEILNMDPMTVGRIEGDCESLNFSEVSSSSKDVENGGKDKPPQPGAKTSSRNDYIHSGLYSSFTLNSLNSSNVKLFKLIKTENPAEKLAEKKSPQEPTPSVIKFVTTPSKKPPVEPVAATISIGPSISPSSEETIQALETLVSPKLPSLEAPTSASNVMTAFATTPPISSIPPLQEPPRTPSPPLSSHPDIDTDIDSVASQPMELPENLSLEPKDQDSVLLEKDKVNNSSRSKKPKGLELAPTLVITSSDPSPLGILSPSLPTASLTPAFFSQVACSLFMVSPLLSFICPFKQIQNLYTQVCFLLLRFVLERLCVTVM
# Summary of the method: as §1
# ETV2 = target: T10, ETV2 (Homo sapiens, UniProt O00321 1-342); settings: protein: recombinant; tags: N-terminal GST; dsDNA, one strand shown
# T10 sequence: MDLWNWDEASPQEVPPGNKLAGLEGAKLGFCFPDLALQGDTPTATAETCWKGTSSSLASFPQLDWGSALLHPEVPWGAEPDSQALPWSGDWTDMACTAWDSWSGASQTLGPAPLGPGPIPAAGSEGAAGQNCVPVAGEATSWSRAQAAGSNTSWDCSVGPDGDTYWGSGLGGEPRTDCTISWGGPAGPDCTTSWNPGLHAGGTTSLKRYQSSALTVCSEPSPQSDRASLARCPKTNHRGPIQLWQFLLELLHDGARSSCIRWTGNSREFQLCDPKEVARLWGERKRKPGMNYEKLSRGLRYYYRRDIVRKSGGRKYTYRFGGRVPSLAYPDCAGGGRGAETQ
# Summary of the method: as §1
# ELF3 = target: T11, ELF3 (Homo sapiens, UniProt P78545 1-371); settings: protein: recombinant; tags: N-terminal GST; dsDNA, one strand shown
# T11 sequence: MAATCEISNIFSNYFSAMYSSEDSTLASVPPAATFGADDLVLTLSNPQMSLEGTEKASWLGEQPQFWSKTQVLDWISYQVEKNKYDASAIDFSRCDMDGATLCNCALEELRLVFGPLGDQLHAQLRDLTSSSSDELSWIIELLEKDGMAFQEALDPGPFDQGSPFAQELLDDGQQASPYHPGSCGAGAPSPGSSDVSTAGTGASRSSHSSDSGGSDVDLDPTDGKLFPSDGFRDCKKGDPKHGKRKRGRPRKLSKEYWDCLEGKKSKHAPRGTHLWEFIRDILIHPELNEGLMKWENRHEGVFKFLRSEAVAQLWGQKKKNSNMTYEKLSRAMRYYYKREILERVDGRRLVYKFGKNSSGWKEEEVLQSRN
# Summary of the method: as §1
# CRX = CRX (Homo sapiens, UniProt O43186 1-299); settings: protein: recombinant; tags: N-terminal GST; dsDNA, one strand shown
# CRX, sequence (O43186 whole entry): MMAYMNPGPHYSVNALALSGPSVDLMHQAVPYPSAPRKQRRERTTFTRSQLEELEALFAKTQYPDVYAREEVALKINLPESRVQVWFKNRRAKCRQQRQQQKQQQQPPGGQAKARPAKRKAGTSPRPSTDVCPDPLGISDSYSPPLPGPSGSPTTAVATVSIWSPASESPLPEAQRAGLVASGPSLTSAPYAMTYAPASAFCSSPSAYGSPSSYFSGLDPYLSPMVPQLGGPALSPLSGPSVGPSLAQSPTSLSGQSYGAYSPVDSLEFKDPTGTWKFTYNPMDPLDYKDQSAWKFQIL
# Summary of the method: as §1
# ETV1 = ETV1 (Homo sapiens, UniProt P50549 1-477); settings: protein: recombinant; tags: N-terminal GST; dsDNA, one strand shown
# ETV1, sequence (P50549 whole entry): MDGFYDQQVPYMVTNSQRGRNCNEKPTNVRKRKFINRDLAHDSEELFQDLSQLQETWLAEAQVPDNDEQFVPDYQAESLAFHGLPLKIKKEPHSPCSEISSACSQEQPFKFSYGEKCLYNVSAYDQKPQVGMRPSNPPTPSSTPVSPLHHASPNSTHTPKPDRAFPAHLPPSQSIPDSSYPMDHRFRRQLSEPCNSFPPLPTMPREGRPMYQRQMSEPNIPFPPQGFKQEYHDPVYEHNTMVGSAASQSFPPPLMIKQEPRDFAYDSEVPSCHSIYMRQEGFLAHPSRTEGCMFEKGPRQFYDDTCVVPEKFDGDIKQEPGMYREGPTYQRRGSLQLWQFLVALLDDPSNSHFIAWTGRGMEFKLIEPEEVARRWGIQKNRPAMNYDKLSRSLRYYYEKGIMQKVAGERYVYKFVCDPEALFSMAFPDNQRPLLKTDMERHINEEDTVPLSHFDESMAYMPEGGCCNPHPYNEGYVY
# Summary of the method: as §1
sequence,measurement,setting,value
ACCTTA,binding signal,FLI1,"1.34 fold enrichment (6-mer frequency, TF over GST control)"
same,binding signal,ELK1,"1.24 fold enrichment (6-mer frequency, TF over GST control)"
same,binding signal,GABPA,"1.19 fold enrichment (6-mer frequency, TF over GST control)"
same,binding signal,ERG,"1.3 fold enrichment (6-mer frequency, TF over GST control)"
same,binding signal,ELF1,"1.2 fold enrichment (6-mer frequency, TF over GST control)"
same,binding signal,EHF,"1.24 fold enrichment (6-mer frequency, TF over GST control)"
same,binding signal,SPI1,"1.24 fold enrichment (6-mer frequency, TF over GST control)"
same,binding signal,SPIB,"1.21 fold enrichment (6-mer frequency, TF over GST control)"
same,binding signal,ELK3,"1.13 fold enrichment (6-mer frequency, TF over GST control)"
same,binding signal,FEV,"1.27 fold enrichment (6-mer frequency, TF over GST control)"
same,binding signal,ETV5,"1.23 fold enrichment (6-mer frequency, TF over GST control)"
same,binding signal,HSF1,"1.19 fold enrichment (6-mer frequency, TF over GST control)"
same,binding signal,SPIC,"1.11 fold enrichment (6-mer frequency, TF over GST control)"
same,binding signal,ELF4,"1.24 fold enrichment (6-mer frequency, TF over GST control)"
same,binding signal,ELK4,"1.32 fold enrichment (6-mer frequency, TF over GST control)"
same,binding signal,ETV2,"1.32 fold enrichment (6-mer frequency, TF over GST control)"
same,binding signal,ELF3,"1.22 fold enrichment (6-mer frequency, TF over GST control)"
same,binding signal,CRX,"1.43 fold enrichment (6-mer frequency, TF over GST control)"
same,binding signal,ETV1,"1.4 fold enrichment (6-mer frequency, TF over GST control)"
